The list is not random: actives were taken first. Their share in the collection is about 0.98%.
PfHsp40 yeast: rescue of yeast from PfHsp40 toxicity, primary screen, S. cerevisiae, ATP luminescence. S. cerevisiae expressing PfHsp40, growth rescue. growth rescue, % at 12.5 µM. 0.68% of 340,000 active; in the data active means growth rescue above about 28%, passing the limit was not always enough; inconclusive means no clear call, values can overlap the other calls;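 further: yeast W303a lacking pdr1 and pdr3 grown in galactose medium; growth measured after three days at 30 °C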
Mtb bLac sens: beta-lactam sensitization of Mtb H37Rv, H37Rv; M. tuberculosis H37Rv growth with meropenem, percent inhibition; inhibition, % at 25 µM; 0.27% of 330,000 active; call rule not given here;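 further: growth measured after seven days incubation then overnight dye step; 0% = bacteria only wells and 100% = bacteria with antibiotic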
Yp Topo-I inh: Yersinia pestis topoisomerase I inhibitors, primary screen, biochemical, cleavage product accumulation, plate reader, single point; DNA topoisomerase I (Yersinia pestis CO92); Y. pestis Topo-I cleavage product accumulation; activity, % at 10 µM; 0.064% of 360,000 active; AID 504884, 2011; in the data active means activity above about 50%, passing the limit was not always enough; inconclusive means no clear call, values can overlap the other calls
Rv3671c protease: Rv3671c serine protease inhibitors, primary screen, biochemical, fluorescence polarization, M. tuberculosis H37Rv; P9WHR9; inhibition, % at 5.96 µM; 0.048% of 320,000 active; in the data active means inhibition above about 38%;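 further: extracellular domain of Rv3671c used as enzyme; 0% = enzyme with DMSO and 100% = no enzyme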
Target sequence (P9WHR9 whole entry, looked up, the tested form may be a part): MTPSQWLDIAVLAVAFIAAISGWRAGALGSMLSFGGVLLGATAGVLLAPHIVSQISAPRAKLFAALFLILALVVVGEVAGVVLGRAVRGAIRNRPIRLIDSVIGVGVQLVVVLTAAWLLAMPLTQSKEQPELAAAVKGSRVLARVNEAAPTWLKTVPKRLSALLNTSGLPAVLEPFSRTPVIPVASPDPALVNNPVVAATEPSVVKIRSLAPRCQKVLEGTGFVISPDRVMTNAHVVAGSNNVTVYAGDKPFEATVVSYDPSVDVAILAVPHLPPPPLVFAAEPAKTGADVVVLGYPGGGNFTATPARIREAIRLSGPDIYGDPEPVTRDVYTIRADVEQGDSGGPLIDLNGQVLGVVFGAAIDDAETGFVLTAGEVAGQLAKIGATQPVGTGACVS
Mtb UGM inh: M. tuberculosis UGM enzyme inhibitors, primary screen, biochemical, fluorescence polarization, single point | UDP-galactopyranose mutase (Mycobacterium tuberculosis (strain ATCC 25618 / H37Rv)), … | purified UGM, fluorescence polarization probe displacement | inhibition, % at 10 µM | 0.06% of 320,000 active; in the data active means inhibition above about 10%, passing the limit was not always enough; inconclusive means no clear call, values can overlap the other calls
FadD28 binding: inhibitors of FadD28 bisubstrate probe binding, primary screen, biochemical, fluorescence polarization, single point; Mycobacterium tuberculosis FadD28 fatty-acid-AMP ligase; inhibition, % at 12.5 µM; 0.22% of 360,000 active; in the data active means inhibition above about 8.5%, passing the limit was not always enough; inconclusive means no clear call, values can overlap the other calls
Numbers without * were called inactive; ? = inconclusive; . = not tested or not shown.

SMILES | PfHsp40 yeast | Mtb bLac sens | Yp Topo-I inh | Rv3671c protease | Mtb UGM inh | FadD28 binding
CC(C)NC(=O)C1(C)CCN1Cc1ccc(C(F)(F)F)cc1 (configuration not stated) | . | . | -2 | . | . | 0
COc1ccccc1CC(=O)Nc1cccc(S(=O)(=O)N2CCOCC2)c1 | 94* | -8 | 0 | 2 | 1 | -1
Cc1ccc(-c2cc(-c3ccccc3Cl)[nH]n2)c(O)c1 | 136* | 98 | -14 | -8 | -1 | -9
Cc1ccc(C(NC(N)=O)c2ccccc2)cc1 (configuration not stated) | -1 | 1 | 1 | -8 | 0 | 0
Oc1c(CNc2ccccc2)cc(COCc2ccccc2)c2cccnc12 | 53* | 39 | 2 | 3 | . | 0
COc1ccc(-c2oc(NC(=O)CSc3nncn3C)c(C#N)c2-c2ccc(OC)cc2)cc1 | 44* | 0 | 38 | -3 | -1 | 1
c1ccc(-c2ccc(OCCCn3cncn3)cc2)cc1 | 269* | 5 | -4 | 2 | 0 | 0
CCOC(=O)C1CCCN(C2CC(=O)N(c3cccc(C(F)(F)F)c3)C2=O)C1 (configuration not stated) | 44* | -2 | -10 | -7 | 4 | -5
CSCC[C@H](N)C(=O)NC[C@H]1O[C@@H](n2cnc3c(N)ncnc32)[C@H](O)[C@@H]1O | 39* | . | -1 | . | . | 0
Cc1cccc(NC(=O)NNC(=O)c2ccc3ccccc3c2O)c1 | 58* | 7 | -14 | . | 1 | 8.5*
CCCOc1ccc(F)cc1-c1cc(C(=O)NCc2cccc(C(F)(F)F)c2)[nH]n1 | . | . | 13 | . | . | -2
CC1(C(=O)NS(=O)(=O)c2ccc(C#N)cc2)CCN1C(=O)c1ccccc1CCc1ccccc1 (configuration not stated) | . | . | 2 | . | . | -3
CCCCNC(=O)C1(C)CCCCCN1Cc1cc2ccccc2o1 (configuration not stated) | . | . | 31 | . | . | -2
CNC(=O)C1CCC(=O)N1Cc1ccc(C)cc1 (configuration not stated) | 0 | -9 | -2 | -3 | -2 | -2
COc1cc(F)ccc1-c1csc(C(O)c2ccc(F)cc2)n1 (configuration not stated) | . | . | -1 | . | . | 1
COc1ccccc1NC(=O)CCCCCN1C(=O)c2cccc([N+](=O)[O-])c2C1=O | 0 | 95 | 12 | -2 | -1 | 1
CCN1C(=O)/C(=C/N(C)C)c2ccccc21 | 0 | 3 | 10 | 3 | -1 | 0
COC(=O)c1ccc(/C=C/c2ccc3cccc(OC(C)=O)c3n2)cc1 | 140* | 95 | 23 | 0 | -1 | -6
O=C(O)COc1ccc(Br)cc1C(c1c(C(=O)O)[nH]c2ccccc12)c1c(C(=O)O)[nH]c2ccccc12 | 4 | -6 | -6 | 3 | 2 | 28*
CCOC(=O)NNc1ccccc1 | 62* | 95 | 5 | -6 | -1 | -4
N#Cc1c(N)n(-c2ccc(C(=O)O)cc2)c2nc3ccccc3nc12 | -1 | 1 | -5 | -21 | 1 | -4
CCN(CC)CCC(O)(c1ccc2c(c1)OCO2)c1cc(OC)c(OC)c(OC)c1 (configuration not stated) | 0 | . | 0 | . | . | 0
C=CCOc1cccc(C2C(C(=O)c3cc4ccccc4o3)=C(O)C(=O)N2c2cc(C)on2)c1 (configuration not stated) | 0 | 2 | 69* | -2 | 0 | -1
CC(=O)c1cccc(NC(=O)C2Cc3c(-c4ccc(Cl)cc4)ccnc3O2)c1 (configuration not stated) | . | . | 20 | . | . | 1
CCc1ccccc1OCC(=O)Nc1nc(-c2cccnc2)cs1 | 237* | 86 | 15 | -9 | 0 | -1
CCc1ccc(C(O)c2ncc(-c3cccc(OC)c3)[nH]2)cc1 (configuration not stated) | . | . | 9 | . | . | -4
O=C1CC(N2CCN(c3nc4ccccc4s3)CC2)C(=O)N1Cc1cccs1 (configuration not stated) | 99* | -14 | 39 | -1 | 2 | -1
Cc1ccc(OCCNC(=O)[C@H]2O[C@@H](n3cnc4c(N)ncnc43)[C@H](O)[C@@H]2O)cc1C | . | . | . | . | . | -2
